Source: PubChem BioAssay (NCI)
About 79,000 compounds went through this panel and 15% of them were active in at least one assay; those are over-represented in the sample as a whole. Activity calls are given as the source filed them. Rule as the data show it: active = growth inhibition above about 70%; inactive = the rest.

Key:
[1] = NCI Yeast Anticancer Drug Screen. Data for the rad52 strain (AID 147);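 also: 0% = growth of vehicle-treated control cultures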; details: S. cerevisiae rad52 mutant growth inhibition, active compounds read high
How it was run: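 Read-out: growth inhibition versus vehicle-treated controls. Cells were a DNA repair-deficient yeast strain treated with compounds.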

[2] = NCI Yeast Anticancer Drug Screen. Data for the wt1 strain (AID 149);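 also: 0% = growth of vehicle-treated wt1 cultures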; details: S. cerevisiae wt1 strain (SPY 50644) growth inhibition, active compounds read high
How it was run: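 wt1 strain grown with compound or vehicle; inhibition taken from the growth difference.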

[3] = NCI Yeast Anticancer Drug Screen. Data for the rad50EPP+ strain (AID 151);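 also: 0% = growth of vehicle-treated control cultures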; details: S. cerevisiae rad50 mutant strain, active compounds read high
How it was run: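 Growth inhibition read against vehicle controls in rad50EPP+ yeast, a strain altered in DNA damage repair, after compound exposure.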

[4] = NCI Yeast Anticancer Drug Screen. Data for the mgt1 strain (AID 153); details: S. cerevisiae mgt1 mutant growth inhibition, active compounds read high
How it was run: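 mgt1 yeast grown with test compound; read-out is growth inhibition versus vehicle-treated cultures.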

[5] = NCI Yeast Anticancer Drug Screen. Data for the rad50 strain (AID 155);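 also: 0% = growth of vehicle-only cultures of the same strain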; details: S. cerevisiae rad50 strain growth inhibition, active compounds read high
How it was run: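 DNA repair mutant yeast, compound exposure, growth read-out; inhibition is taken relative to vehicle.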

[6] = NCI Yeast Anticancer Drug Screen. Data for the mec2-1 strain (AID 157); details: S. cerevisiae mec2-1 strain, active compounds read high
How it was run: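 Yeast mec2-1 mutant treated with compound. Readout: growth inhibition vs vehicle controls.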

[7] = NCI Yeast Anticancer Drug Screen. Data for the rad14 strain (AID 159);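 also: 0% = growth of vehicle-treated control cultures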; details: S. cerevisiae rad14 strain growth inhibition, active compounds read high
How it was run: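 DNA repair-defective yeast, compound-exposed; % growth inhibition derived by comparison with vehicle-treated controls.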

[8] = NCI Yeast Anticancer Drug Screen. Data for the sgs1 mgt1 strain (AID 161);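 also: 0% = growth of cultures given vehicle only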; details: S. cerevisiae sgs1 mgt1 strain, active compounds read high
How it was run: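 Mutant yeast exposed to compound; growth scored against vehicle-only wells.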

[9] = NCI Yeast Anticancer Drug Screen. Data for the CLN2oe strain (AID 163);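 also: 0% = growth of vehicle-only control cultures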; details: S. cerevisiae CLN2oe strain, active compounds read high
How it was run: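 Read-out: yeast growth inhibition, expressed relative to vehicle-only controls. The strain bears an engineered cell-cycle alteration.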

[10] = NCI Yeast Anticancer Drug Screen. Data for the cln2 rad14 strain (AID 165);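 also: 0% = growth equal to vehicle treated cultures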; details: S. cerevisiae cln2 rad14 strain, active compounds read high
How it was run: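 cln2 rad14 yeast strain; compound exposure; growth inhibition read vs vehicle controls.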

[11] = NCI Yeast Anticancer Drug Screen. Data for the bub3 strain (AID 167); details: S. cerevisiae bub3 mutant strain, active compounds read high
How it was run: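 In this screen, a yeast mutant lacking normal mitotic checkpoint function is challenged with compound. Relative growth versus vehicle gives the inhibition value.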

[12] = NCI Yeast Anticancer Drug Screen. Data for the wt2 strain (AID 169);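 also: 0% = growth of vehicle-treated yeast cultures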; details: S. cerevisiae wt2 strain growth inhibition, active compounds read high
How it was run: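 Read-out: growth inhibition versus vehicle-treated control cultures after compound exposure of the yeast strain.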

[13] = NCI Yeast Anticancer Drug Screen. Data for the mlh1 strain (AID 171);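 also: 0% = growth of vehicle-treated control cultures of the same strain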; details: S. cerevisiae mlh1 strain growth inhibition, active compounds read high
How it was run: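 Read-out: growth inhibition versus vehicle controls. Strain: engineered yeast with a defined DNA repair or cell cycle defect, compound-treated.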

[14] = NCI Yeast Anticancer Drug Screen. Data for the sgs1 strain (AID 173);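 also: 0% = growth of vehicle-only control cultures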; details: S. cerevisiae sgs1 mutant, active compounds read high
How it was run: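 Read-out: yeast growth inhibition relative to vehicle controls, following compound exposure of a strain with a defined DNA repair/cell cycle alteration.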

[15] = NCI Yeast Anticancer Drug Screen. Data for the rad18 strain (AID 177); details: S. cerevisiae rad18 mutant growth inhibition, active compounds read high
How it was run: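 Readout: growth inhibition vs vehicle controls. Cells: genetically altered yeast strain, DNA repair defect.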

[16] = at 5.0 µM (retest, dose inferred, filed as 0.5)
[17] = at 50.0 µM (retest, dose inferred, filed as 5.0)

Measured: growth inhibition

CCC(=O)c1cccc2ccccc12
inactive: [1]; at 1.2 µM 1% | [1]; at 3.7 µM 2% | [1]; at 11.0 µM 1% | [1]; at 33.0 µM 2% | [1]; at 100.0 µM -1% | [2]; at 1.2 µM 0% | [2]; at 3.7 µM 1% | [2]; at 11.0 µM 3% | [2]; at 33.0 µM 0% | [2]; at 100.0 µM -4% | [3]; at 1.2 µM 6% | [3]; at 3.7 µM 11% | [3]; at 11.0 µM 27% | [3]; at 33.0 µM 48% | [4]; at 1.2 µM 1% | [4]; at 3.7 µM -1% | [4]; at 11.0 µM 0% | [4]; at 33.0 µM 15% | [4]; at 100.0 µM 3% | [5]; at 1.2 µM 0% | [5]; at 3.7 µM -1% | [5]; [16] -14% | [5]; at 11.0 µM 1% | [5]; at 33.0 µM 0% | [5]; [17] 2% | [5]; at 50.0 µM 14.7% | [5]; at 100.0 µM -3% | [6]; at 1.2 µM -2% | [6]; at 3.7 µM 0% | [6]; [16] 5% | [6]; at 11.0 µM -2% | [6]; at 33.0 µM -1% | [6]; [17] 4% | [6]; at 50.0 µM 19.2% | [6]; at 100.0 µM -1% | [7]; at 1.2 µM -1% | [7]; at 3.7 µM -2% | [7]; at 11.0 µM -1% | [7]; at 33.0 µM -1% | [7]; at 100.0 µM 4% | [8]; [16] -4% | [8]; [17] 52% | [8]; at 50.0 µM 20% | [9]; at 1.2 µM -7% | [9]; at 3.7 µM 2% | [9]; at 11.0 µM -6% | [9]; at 33.0 µM -13% | [9]; at 100.0 µM -11% | [10]; [16] 12% | [10]; [17] 18% | [10]; at 50.0 µM 46.5% | [11]; at 1.2 µM -6% | [11]; at 3.7 µM -6% | [11]; [16] 11% | [11]; at 11.0 µM -6% | [11]; at 33.0 µM -8% | [11]; [17] 23% | [11]; at 50.0 µM -4.8% | [11]; at 100.0 µM 4% | [12]; at 1.2 µM 1% | [12]; at 3.7 µM 2% | [12]; at 11.0 µM 3% | [12]; at 33.0 µM 1% | [12]; at 100.0 µM 1% | [13]; at 1.2 µM 3% | [13]; at 3.7 µM 2% | [13]; at 11.0 µM 2% | [13]; at 33.0 µM 1% | [13]; at 100.0 µM 4% | [14]; at 1.2 µM 1% | [14]; at 3.7 µM 3% | [14]; at 11.0 µM 4% | [14]; at 33.0 µM 3% | [14]; at 100.0 µM 14% | [15]; at 1.2 µM 1% | [15]; at 3.7 µM -1% | [15]; at 11.0 µM -14% | [15]; at 33.0 µM 0% | [15]; at 100.0 µM -2%
active: [3]; at 100.0 µM 86%

CC(/C=C/c1ccc2c(c1)OCO2)[N+](=O)[O-] (stereo not given)
inactive: [1]; at 1.2 µM 40% | [2]; at 1.2 µM 8% | [4]; at 1.2 µM 1% | [4]; at 3.7 µM 16% | [5]; at 1.2 µM 33% | [6]; at 1.2 µM 4% | [6]; at 3.7 µM 30% | [6]; [16] 2% | [7]; at 1.2 µM 18% | [7]; at 3.7 µM 61% | [8]; [16] 62% | [9]; at 1.2 µM -1% | [9]; at 3.7 µM 37% | [10]; [16] -13% | [11]; at 1.2 µM 23% | [11]; at 3.7 µM 69% | [11]; [16] 46%
active: [1]; at 3.7 µM 93% | [1]; at 11.0 µM 99% | [1]; at 33.0 µM 99% | [1]; at 100.0 µM 99% | [2]; at 3.7 µM 71% | [2]; at 11.0 µM 99% | [2]; at 33.0 µM 100% | [2]; at 100.0 µM 99% | [3]; at 1.2 µM 73% | [3]; at 3.7 µM 94% | [3]; at 11.0 µM 99% | [3]; at 33.0 µM 99% | [3]; at 100.0 µM 99% | [4]; at 11.0 µM 99% | [4]; at 33.0 µM 99% | [4]; at 100.0 µM 99% | [5]; at 3.7 µM 86% | [5]; [16] 86% | [5]; at 11.0 µM 99% | [5]; at 33.0 µM 99% | [5]; [17] 97% | [5]; at 50.0 µM 99.6% | [5]; at 100.0 µM 99% | [6]; at 11.0 µM 100% | [6]; at 33.0 µM 99% | [6]; [17] 99% | [6]; at 50.0 µM 99.7% | [6]; at 100.0 µM 99% | [7]; at 11.0 µM 100% | [7]; at 33.0 µM 99% | [7]; at 100.0 µM 100% | [8]; [17] 98% | [8]; at 50.0 µM 99.5% | [9]; at 11.0 µM 99% | [9]; at 33.0 µM 99% | [9]; at 100.0 µM 99% | [10]; [17] 98% | [10]; at 50.0 µM 99.2% | [11]; at 11.0 µM 99% | [11]; at 33.0 µM 99% | [11]; [17] 98% | [11]; at 50.0 µM 99% | [11]; at 100.0 µM 98%
